High-throughput results (PubChem BioAssay)
mcGAS inh: inhibitors of mouse cGAS; recombinant cGAS, Kinase-Glo ATP depletion luminescence; AID 1259399; Q8C6L5; 160,000 tested, 0.15% active; inhibition, % at 12.5 µM;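 also: 0% = negative control wells and 100% = reference inhibitor with no enzyme activity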
Target sequence (Q8C6L5 whole entry, looked up): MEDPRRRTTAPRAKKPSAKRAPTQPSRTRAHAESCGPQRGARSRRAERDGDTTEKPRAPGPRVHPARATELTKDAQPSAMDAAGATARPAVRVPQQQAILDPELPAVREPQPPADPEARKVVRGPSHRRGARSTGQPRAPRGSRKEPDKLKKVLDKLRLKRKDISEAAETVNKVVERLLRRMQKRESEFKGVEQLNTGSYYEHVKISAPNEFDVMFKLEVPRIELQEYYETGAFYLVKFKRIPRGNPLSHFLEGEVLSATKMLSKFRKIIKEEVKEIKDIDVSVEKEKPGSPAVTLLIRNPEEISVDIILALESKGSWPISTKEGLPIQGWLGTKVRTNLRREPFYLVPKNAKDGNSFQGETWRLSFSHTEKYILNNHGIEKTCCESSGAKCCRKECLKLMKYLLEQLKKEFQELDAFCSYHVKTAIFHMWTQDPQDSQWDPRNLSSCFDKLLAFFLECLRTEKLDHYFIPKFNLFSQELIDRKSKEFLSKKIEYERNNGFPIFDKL
hcGAS inh: blocks human cGAS activity; inhibition, % at 12.5 µM; recombinant h-cGAS, ATP depletion, Kinase-Glo luminescence; AID 1259398; 290,000 tested, 0.081% active;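 also: 0% = vehicle reaction and 100% = reaction without DNA for no activity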
NPYLR7 ag: activates Aedes aegypti NPYLR7 receptor. HEK293T NPYLR7/Galpha15, GCaMP6s calcium fluorescence. activation, % at 10 µM. 270,000 tested, 0.15% active. AID 1259423; in the data active = activation above about 40%;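 also: 0% = vehicle and 100% = reference agonist at the receptor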
Active calls of the source: *; . = not tested or not shown; ! = not confirmed by another sample. Rows were chosen to be rich in hits. Some 0.3% of all compounds tested hit in one or more screens of this group. Rule as the data show it, unless noted: active = inhibition above about 40%; inactive = the rest.

SMILES	mcGAS inh	hcGAS inh	NPYLR7 ag
CCC(C(=O)N1CCN(CC(OCc2ccc(C(=O)OC)cc2)c2ccc(Cl)cc2)CC1)c1ccccc1 (centres undefined)	88*	-7	.
COc1cc(/C=C2\C(=O)N(c3ccc(Cl)c(C(=O)O)c3)N=C2C)cc([N+](=O)[O-])c1O	26	-3	3
COc1cc(/C=C2\C(=N)N3N=CSC3=NC2=O)ccc1OC(=O)c1cccc(C)c1	.	-4	4
Cn1nnnc1SCc1cc2c(cc1Br)OCO2	-2	66*	0
Cc1cc2c(c(-c3ccc4c(cnn4C)c3)c1)OC(CN)C2 (centres undefined)	.	-4	76*
CC[n+]1c(C)cc(Cl)c2ccccc21	-5	-7	1
Brc1c(Br)c(Br)c2[nH]cnc2c1Br	16	19	4
CCC(CC)NC(=O)CN(C)S(=O)(=O)c1ccc(F)cc1	.	-4	5
O=C1C2C3C=CC(CC3)C2C(=O)N1/N=C\c1cc2c(cc1Br)OCO2 (centres undefined)	-3	0	4
C[C@@H]1OC(O[C@H]2[C@H](OC(=O)[C@]34CCC(C)(C)CC3C3=CCC5[C@@]6(C)CC[C@H](OC7O[C@@H](C)[C@H](O[C@@H]8OC[C@@H](O)[C@H](O)[C@H]8O)[C@@H](O)[C@H]7O)C(C)(C)C6CC[C@@]5(C)[C@]3(C)CC4O)OC[C@H](O)[C@H]2O)[C@H](O)[C@H](O)[C@H]1O[C@@H]1O[C@H](CO)[C@@H](O)[C@H](O)[C@H]1O (some centres undefined)	.	-1	54*
O=c1oc2c(CN3CCN(CCO)CC3)c(O)ccc2cc1-c1ccccn1	.	-7	10
CCN(CC)Cc1c(O)cc(C)c2c1O/C(=C\c1cc3ccccc3o1)C2=O	-2	-2	70*
O=C(CSc1nnc(CN2CCCC2)o1)NC(=O)NCCC1=CCCCC1	-4	-4	13
CC(C)OC(=O)C(C(=O)C(F)(F)F)c1cc(NS(=O)(=O)c2ccccc2)ccc1O (centres undefined)	.	-7	5
CNc1nc2cnc(Nc3ccc(Oc4ccccc4)cc3)cc2n1-c1cc(OC)c(OC)c(OC)c1	-7	-5	18
S=c1[nH]nc(-c2ccc(Cl)cc2)o1	-7	2	7
N#CC1C(=N)SC(=N)C(C#N)C1c1ccccc1I (centres undefined)	.	9	36
CCn1ccnc1CN(C)Cc1nc(-c2sccc2C)oc1C	.	-7	9
O=C(Nc1ccccc1I)c1c2c(nc3ccccc13)CCCC2	-9	-6	-1
O=C(NCCCn1cccn1)c1ccc2nc(-c3ccc4c(c3)OCO4)[nH]c2c1	-4	2	-1
Cc1cc2nc(Sc3nnc(C)s3)c3ccccc3n2n1	.	-6	-3
COc1cc(C=CC(=O)c2ccc(C#N)cc2)ccc1O	3	2	3
COCCN1CC(CO)C2(CCN(C(=O)C3CC=CC3)CC2)C1 (centres undefined)	-7	45*	.
CCCNC(=O)NCC(=O)N(C)Cc1ccc(Br)cc1	.	-5	0
COc1cc(OC)c(OC)cc1/C=C1/SC(=S)N(CC(=O)O)C1=O	-3	-1	59*
SMILES	mcGAS inh	hcGAS inh	NPYLR7 ag
O=c1c(-c2cc(O)c(O)c(O)c2)coc2cc(O)c(O)c(O)c12	82*	71*	.
CCOC(=O)C1CCCN(c2nc3nonc3nc2N2CCSCC2)C1 (centres undefined)	-3	-9	45*!
C#CCN1C(=O)SC(=Cc2ccc(N3CCCCC3)o2)C1=O	-3	-7	122*
O=[N+]([O-])c1c[n+]([O-])n(-c2ccc3c(c2)OCCO3)n1	-8	-2	2
Cc1csc2n1cc(C)[n+]2Cc1ccccc1[N+](=O)[O-]	-4	1	-7
O=C(O)CCC(=O)c1cccs1	-7	48*	0
CC(C)(NC(=O)c1cccs1)C(=O)NC1CCN(Cc2ccccc2)C1 (centres undefined)	.	-1	13
O=C(c1cccnc1Cl)N1CCOC(COCc2ccccc2F)C1 (centres undefined)	-8	-5	51*
CCOC(=O)N1CCN(c2ccc(/C=C(\C#N)c3nc4ccccc4n3C)o2)CC1	.	-21	342*
N#CC(C#N)=C1C=C2CC(=NCc3ccccc3)CCC2CC1 (centres undefined)	.	-4	36
COC(=O)C1=C(C)NC2=C(C(=O)CC(c3ccccc3)C2)C1c1cc(OC)ccc1OC (centres undefined)	-5	-1	-5
CCN(C(=O)c1cc(Cl)nc(NC)c1)c1nc(C)cs1	.	-3	-2
O=S(=O)(O)c1cc(N=C=S)ccc1/C=C/c1ccc(N=C=S)cc1S(=O)(=O)O	.	86*	3
O=C(O[C@@H]1Cc2c(O)cc(O)cc2O[C@@H]1c1cc(O)c(O)c(O)c1)c1cc(O)c(O)c(O)c1	.	73*!	-10
COCCNC(=O)N1CCc2nc(N3CCN(C)CC3)sc2C1	-2	58*	.
CC(=O)N1CCN(c2ccc(Nc3ccccn3)nn2)CC1	.	3	5
CC(C)n1cnnc1CN(C)C(=O)CCc1nc(-c2ccccc2F)no1	-8	-4	2
O=[Si]=O	42*	-9	-3
O=C(NCCCn1ccnc1)c1cc(N2CCSCC2)nc2ccccc12	0	2	7
Clc1ccc(C2=Nc3ncnn3C(c3ccc(Cl)cc3)C2)cc1 (centres undefined)	.	-7	8
Cc1ccc(CCNC(=O)C2CCCN2C(=O)C2CCCCC2)cc1 (centres undefined)	.	-3	27
O=C(OCc1cc2c(cc1Br)OCO2)c1cccc(O)c1	.	-14	0
CCc1ccccc1C1c2cccn2CCCN1Cc1ccccc1[N+](=O)[O-] (centres undefined)	-3	1	12
CCOc1ccc(NC(C)=O)cc1	.	-4	71*!
CCC(C)C(=O)N(CCCOC)CC(=O)NCC(=O)Nc1ccc(C)cc1 (centres undefined)	-5	-7	-3
SMILES	mcGAS inh	hcGAS inh	NPYLR7 ag
O=C(O)c1csc(CSc2nnc(Cc3ccccc3)n2-c2cccc(C(F)(F)F)c2)n1	0	1	55*
O=S(=O)(Nc1cc(Sc2ncn[nH]2)c(O)c2ccccc12)c1ccc(Br)cc1	44*	-5	-5
CCSc1ncc(-c2nccn2-c2ccc(-c3ccn[nH]3)cc2)cn1	.	-4	.
Cc1c(Cl)cccc1N=Nc1c(-c2ccccc2)[nH]n(-c2nc(-c3ccccc3)cs2)c1=O	20	53*	-3
N#Cc1c(N)oc(-c2ccccc2)c1-c1ccccc1	34	50*	6
Cc1ccc2c(n1)[nH]n1c(=O)cc(C)nc21	.	43*	7
Cc1ccc(-n2nnc(C(=O)OCc3nc(-c4cccc(Cl)c4)oc3C)c2C)cc1	0	2	17
Cc1ccc(NC(=O)NCCNc2cc(-n3cccn3)ncn2)cc1Cl	-4	2	-8
O=C1C(=Cc2ccccn2)SC(=S)N1CCCN1CCOCC1	-4	-1	9
Cc1cc(=O)n2[nH]cc(-c3ccccc3Cl)c2n1	26	46*	3
Cc1ccccc1Cn1c(CCNC(=O)c2ccco2)nc2ccccc21	-8	-5	-3
CCc1cccc2c(C(CC(=O)NCCCN3CCOCC3)c3cccc(C(F)(F)F)c3)c[nH]c12 (centres undefined)	-10	-12	.
O=C(O)C(Cc1ccccc1)N1C(=O)/C(=C/c2ccc([N+](=O)[O-])cc2)SC1=S (centres undefined)	54*	2	6
N#Cc1c(SCc2ccccc2C(F)(F)F)sc2c(=O)[nH]c(=O)[nH]c12	7	8	-3
CCCc1cc(=O)n2[nH]c(COC)c(-c3ccc(C)cc3)c2n1	.	-5	-17
